Compound activity: PubChem BioAssay, National Center for Advancing Translational Sciences (NCATS)
In the library only some 19% were active in any assay of this set; here they are far more common.
VP16 counter = counter-screen for ROR gamma inhibitors: Gal4-VP16 reporter | Drosophila S2 Gal4-VP16 UAS-luciferase, luminescence, 20 h | Potency, µM (doses to about 53.6 µM), most hits filed as inhibitors | 3.5% of 310,000 active | AID 2546;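 note: Gal4-VP16 expression switched on by copper sulfate through the metallothionein promoter; nearly all actives have a fitted effect of over 50% in size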
DT40 TDP1 CPT = DT40-hTDP1 cell growth loss with CPT; chicken DT40 Tdp1-/-;hTDP1 cells + 20 nM CPT, ATP luminescence, 48 h; Potency, µM (titrated, usually from 46.2 µM), usual class: inhibitors; 12% of 420,000 active; AID 686979; note: nearly all actives have a fitted effect of over 55% in size
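Chicken DT40 Tdp1-/- cells stably complemented with human TDP1 were seeded at 400 cells/well in medium containing 20 nM camptothecin, exposed to pin-transferred compounds, and grown at 37 °C for at least 48 hr. Viability was read as ATP luminescence.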
TDP1 block = TDP1 (human) enzyme inhibition; recombinant TDP1, AlphaScreen DNA substrate cleavage; 0.28% of 350,000 active; Potency, µM (series often up to 130 µM), actives largely listed as inhibitors; Q9NUW8; note: nearly all actives have a fitted effect of over 40% in size
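Recombinant human Tdp1 (E. coli-expressed, 1 nM final) preincubated with compounds 15 min at room temperature, then 5'-biotin/3'-phosphotyrosine-FITC DNA substrate (15 nM final) added for 5 min. AlphaScreen beads (10 ug/ml final) added 10 min; cleavage lowers signal.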
RORgamma inh = inhibitors of mouse ROR gamma transcriptional activity; P51450; Drosophila S2 Gal4-RORgamma UAS-luciferase reporter, 20 h; Potency, µM (series often up to 53.6 µM), most hits filed as inhibitors; 5.4% of 310,000 active; note: nearly all actives have a fitted effect of over 60% in size
Target sequence (P51450 whole entry, looked up, the tested form may be a part): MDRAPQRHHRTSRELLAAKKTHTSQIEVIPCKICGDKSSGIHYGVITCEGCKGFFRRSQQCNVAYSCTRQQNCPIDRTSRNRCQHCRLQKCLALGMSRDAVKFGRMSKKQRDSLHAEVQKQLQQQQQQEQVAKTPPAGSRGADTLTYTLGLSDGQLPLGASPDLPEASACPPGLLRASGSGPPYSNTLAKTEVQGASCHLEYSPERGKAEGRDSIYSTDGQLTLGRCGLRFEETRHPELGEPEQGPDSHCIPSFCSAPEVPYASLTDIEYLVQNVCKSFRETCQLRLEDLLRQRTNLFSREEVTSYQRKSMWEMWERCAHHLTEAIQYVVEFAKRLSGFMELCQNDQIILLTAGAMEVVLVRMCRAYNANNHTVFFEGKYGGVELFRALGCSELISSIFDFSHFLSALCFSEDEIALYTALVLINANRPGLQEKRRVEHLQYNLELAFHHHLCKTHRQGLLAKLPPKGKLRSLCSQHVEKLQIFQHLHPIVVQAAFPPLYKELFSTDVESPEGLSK
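Using a luciferase readout, inhibitors were identified by reduced reporter activity in Drosophila cells coexpressing a copper-inducible Gal4–ROR gamma fusion and UAS-driven Photinus luciferase, incubated 20 hr after 700 uM copper sulfate.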
TDP1 cell noCPT = qHTS for Inhibitors of human tyrosyl-DNA phosphodiesterase 1 (TDP1): qHTS in cells in absence of CPT | Potency, µM (highest dose often 46.2 µM), actives largely listed as inhibitors | 15% of 420,000 active | DT40 Tdp1-/- hTDP1 cells, no CPT, ATP luminescence, 48 h; note: nearly all actives have a fitted effect of over 55% in size
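Cells were dispensed at 400 per well, compounds added by pin tool, plates incubated ≥48 hr at 37 °C, then CellTiter-Glo added for 30 min at room temperature before luminescence reading. Line: DT40 Tdp1-/- complemented with hTDP1; camptothecin omitted.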
Large screens that a line does not name were inactive. Calls come from the whole dose curve; as a rule, active = well fitted curve in the direction sought with a large enough effect; inconclusive = small, poorly fitted or top-dose-only effect, or another doubt; inactive = no such curve, though single readings can be large; an effect the other way counts as inactive or inconclusive.

O=Cc1ccc2ccc3cccnc3c2n1	DT40 TDP1 CPT 5.2µM, TDP1 cell noCPT 3.3µM (no result: TDP1 block)
Cc1cc(C(=O)N2CCN(C(c3ccccc3)c3ccccc3)CC2)on1	DT40 TDP1 CPT 8.2µM, TDP1 cell noCPT 23.1µM
CCN(C(=O)c1coc(=O)c(Br)c1)c1ccc2c(c1)OCO2	DT40 TDP1 CPT 1.5µM, TDP1 cell noCPT 1µM
Cc1cccc(CNC(=O)c2ccc(NC(=O)N3CCSc4ncccc43)cc2)c1	none (no result: VP16 counter, RORgamma inh)
Cc1cccn2c(=O)c(C=C(C#N)C#N)c(N3CCN(c4cccc(Cl)c4)CC3)nc12	TDP1 cell noCPT inconclusive (no result: TDP1 block)
CC1(C)CC(=O)C=C(c2n[nH]nc2C2=CCCCC2)C1	none (no result: VP16 counter, TDP1 block, RORgamma inh)
O=C(Nc1ccccc1SCC1CSc2nc3ccccc3c(=O)n21)c1ccccc1Cl (configuration not stated)	DT40 TDP1 CPT inconclusive, TDP1 cell noCPT inconclusive
CC(=O)c1cccc(CN2CCN(C(C)C)C(CCO)C2)c1 (configuration not stated)	none (no result: TDP1 block)
CC(C)C(=O)Nc1ccc(C(=O)NNC(=S)NC(=O)c2cccs2)cc1	VP16 counter inconclusive, DT40 TDP1 CPT inconclusive, TDP1 cell noCPT inconclusive
O=c1c2sc3ccccc3c2n(Cc2ccc(Cl)cc2)c(=O)n1Cc1ccco1	DT40 TDP1 CPT inconclusive, TDP1 cell noCPT 8.2µM (no result: VP16 counter, RORgamma inh)
NS(=O)(=O)c1ccc(-c2ccc(/C=N/Nc3ccc(C(=O)O)cc3)o2)cc1	TDP1 block inconclusive, RORgamma inh 10µM
Cc1cccc(OCC(=O)Nc2cc(S(=O)(=O)N3CCOCC3)ccc2N2CCCC2)c1C	DT40 TDP1 CPT inconclusive, TDP1 cell noCPT 16µM (no result: VP16 counter, TDP1 block, RORgamma inh)
COc1ccc(CCNC(=O)c2cc(S(=O)(=O)N3CCC4(CC3)OCCO4)ccc2F)cc1OC	DT40 TDP1 CPT inconclusive, TDP1 cell noCPT 23µM
COc1ccc(CCN2C(=O)CC(N3CCN(C/C=C/c4ccccc4)CC3)C2=O)cc1OC (configuration not stated)	DT40 TDP1 CPT inconclusive, TDP1 cell noCPT inconclusive (no result: TDP1 block)
CCOC(=O)c1ccc(C#Cc2ccc3c(c2)C(C)(C)CCS3)nc1	DT40 TDP1 CPT inconclusive, TDP1 cell noCPT inconclusive (no result: TDP1 block)
Cc1ccc(Cl)cc1-n1c(=O)c2sc3ccccc3c2n(Cc2ccccc2)c1=O	DT40 TDP1 CPT 23.1µM, TDP1 cell noCPT 5.8µM (no result: VP16 counter, RORgamma inh)
Cc1ccc(CNC(=O)C2CCC(CNS(=O)(=O)c3cccc4cccnc34)CC2)cc1 (configuration not stated)	none
O=C(CCc1nnc(Cc2ccc3c(c2)OCO3)o1)NC(c1ccccn1)C(F)(F)F (configuration not stated)	none
COc1ccc2sc(N(Cc3cccnc3)C(=O)C3CCCCC3)nc2c1	DT40 TDP1 CPT 13µM, TDP1 cell noCPT 23µM (no result: VP16 counter, RORgamma inh)
CCn1c2ccccc2c2cc(CNCCCN3CCOCC3)ccc21	DT40 TDP1 CPT 21µM, TDP1 cell noCPT 16µM (no result: VP16 counter, RORgamma inh)
Cc1ccccc1CNCCSc1nnnn1-c1ccccc1	none (no result: VP16 counter, RORgamma inh)
CCn1c(C(=O)NCc2ccccc2Br)cc2oc3ccccc3c21	DT40 TDP1 CPT 21µM (no result: VP16 counter, RORgamma inh)
COc1ccc(NC(=O)CN(C)C(=O)C2=NN(c3ccccc3)C(=O)CC2)cc1	none (no result: VP16 counter, RORgamma inh)
Cn1cnc2c(SCc3ccccc3)ncnc21	none (no result: VP16 counter, TDP1 block, RORgamma inh)
COC(=O)c1ccc2c(c1)C(C)(C)C(/C=C/c1ccccc1O)=[N+]2C	DT40 TDP1 CPT 3.2µM, TDP1 cell noCPT 3.2µM
COc1ccccc1N1CCN(C(=O)c2sc3ncn(CC(=O)N4CCC(C)CC4)c(=O)c3c2C)CC1	DT40 TDP1 CPT inconclusive, TDP1 cell noCPT 1.84µM
Cn1c(=N)n(CC(O)c2cccc3ccccc23)c2ccccc21 (configuration not stated)	DT40 TDP1 CPT 14.6µM, TDP1 cell noCPT 13µM
CN(C)c1ncnc2c1ncn2[C@H]1CN(Cc2ccc(-c3ccccc3)cc2)C[C@@H](CO)O1	DT40 TDP1 CPT inconclusive, TDP1 cell noCPT 14.6µM (no result: VP16 counter, TDP1 block, RORgamma inh)
Cc1ccc2c(c1)C1(SCCS1)C(=O)N2	none
CC(=O)N1c2ccc(Cl)cc2C2C=CCC2C1c1cccc2ccccc12 (configuration not stated)	VP16 counter 22µM, DT40 TDP1 CPT 23µM, RORgamma inh inconclusive, TDP1 cell noCPT inconclusive
NC(c1ccccc1)c1csc(Nc2cc(Oc3ccccc3)ncn2)n1 (configuration not stated)	DT40 TDP1 CPT 18µM, TDP1 cell noCPT 16µM (no result: VP16 counter, TDP1 block, RORgamma inh)
O=[N+]([O-])c1cnccc1-n1nnc2ccccc21	DT40 TDP1 CPT 16µM, TDP1 cell noCPT 18µM (no result: VP16 counter, TDP1 block, RORgamma inh)
